HEK293 viab – counter-screen for SNCA expression inhibitors: cell viability; HEK-293-SNCA-luc viability, GF-AFC fluorescence, 24 h; Potency, µM (top dose mostly 57.1 µM), hits mostly cytotoxic; actives 0.12% (n = 150,000); AID 1671193; also: nearly all actives have a fitted effect of over 30% in size
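Cytotoxicity counterscreen: after 24 h compound treatment of genome-edited SNCA-luciferase HEK-293 cells, live-cell protease substrate GF-AFC read by fluorescence after 30 min; activity scaled between DMSO (0%) and medium-only (-100%), curves Hill-fitted.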
SNCA expr inhib – inhibitors of alpha-synuclein (SNCA) gene expression | HEK-293 SNCA-luciferase knock-in, luminescence, 24 h | Potency, µM (top dose mostly 57.2 µM), actives largely listed as inhibitors | actives 0.17% (n = 140,000); also: nearly all actives have a fitted effect of over 45% in size
IP6K1 inhibitor – inhibitors of human IP6K1; IP6K1 kinase, ADP-Glo luminescence, 2 h; hits give low values; activity change, % (series mostly up to about 58 µM); actives 0.81% (n = 140,000); AID 1645851; in the data active = activity change below about -25%
Target sequence (Q92551 whole entry, looked up): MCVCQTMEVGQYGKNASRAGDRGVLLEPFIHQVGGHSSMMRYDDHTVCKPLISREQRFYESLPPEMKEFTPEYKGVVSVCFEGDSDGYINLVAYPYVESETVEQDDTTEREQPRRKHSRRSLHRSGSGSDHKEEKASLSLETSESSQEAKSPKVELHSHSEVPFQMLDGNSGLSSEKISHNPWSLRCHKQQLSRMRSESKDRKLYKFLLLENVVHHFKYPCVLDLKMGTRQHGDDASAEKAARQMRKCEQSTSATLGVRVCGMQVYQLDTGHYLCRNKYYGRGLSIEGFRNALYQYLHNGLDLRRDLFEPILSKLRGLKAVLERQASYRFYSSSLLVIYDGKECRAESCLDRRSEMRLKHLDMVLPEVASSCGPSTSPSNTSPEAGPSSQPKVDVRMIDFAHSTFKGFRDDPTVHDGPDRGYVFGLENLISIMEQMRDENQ
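ADP-Glo luminescence measures ADP made by human IP6K1 during a 2 h RT reaction with ATP/IP6 (mix at 1.3 mM/130 uM); top library doses 57.5 and 19.1 uM final.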
KDM5B inhibitor – blocks human KDM5B histone demethylase activity; Q9UGL1; KDM5B demethylase, FDH-coupled NADH fluorescence (FDH is formaldehyde dehydrogenase); Potency, µM (titrated, usually from 57.7 µM), actives largely listed as inhibitors; actives 2.6% (n = 220,000); AID 1347165; also: nearly all actives have a fitted effect of over 70% in size
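qHTS format, multiple compound concentrations. Buffer 50 mM HEPES pH 7.5/0.01% Tween-20; 200 nM KDM5BΔAP final; 10 min compound preincubation; substrate-mix levels 12.5 µM peptide, 25 µM α-KG, 0.25 mM NAD⁺; 30 min RT; ΔRFU.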
Each line names hits and unclear results; the compound was inactive in the other large screens; ! = a repeat was not active. Hits are enriched below; roughly 2.8% of the tested compounds scored in any of these assays. Unless noted, calls follow the shape of the dose curve; as a rule, active = well fitted curve in the direction sought with a large enough effect; inconclusive = small, poorly fitted or top-dose-only effect, or another doubt; inactive = no such curve, though single readings can be large; an effect the other way counts as inactive or inconclusive.

COc1ccc(-c2cn(C)c(=O)n3cc(CN4CC[S+](=O)([O-])CC4)nc23)cc1OC	KDM5B inhibitor 35µM
COc1nc2ccccc2nc1N1CCC(C(=O)Nc2ccc(F)cc2)CC1	none (no result: HEK293 viab, SNCA expr inhib, IP6K1 inhibitor)
O=C(c1cccc(F)c1)N1CCC2(CC1)N=C(c1ccccc1)NO2	SNCA expr inhib inconclusive
C#CCNC(=O)c1nc(-c2ccccc2OC)c2ccccn12	KDM5B inhibitor 100µM
O=C1Nc2ccccc2CN(CC2CC2)C12CCNC2 (stereo unspecified)	none
Cc1noc2c(-c3ccc4c(ccn4C)c3)cc(-c3cccnc3)nc12	KDM5B inhibitor 32µM
CNCC(=O)NC1CCCN(c2ccc(C(F)(F)F)cn2)C1 (stereo unspecified)	KDM5B inhibitor 28.2µM
CC(C)c1noc(-c2cccn3c(CNC(=O)c4c(F)cccc4F)nnc23)n1	KDM5B inhibitor 28µM
O=C(O)c1ccc(-c2ccc(N3CCCCCC3)nc2)cc1	KDM5B inhibitor inconclusive
C[C@@H]1CN(C(=O)c2ccc3c(c2)CCC3)C[C@]1(C)O	none
COc1ccc(Cl)cc1C(=O)NCc1nnc2ccc(-c3ccc(C)c(C)c3)nn12	KDM5B inhibitor 32µM
CC1(C(=O)Nc2ccc(F)cc2)CN(Cc2ccccc2)Cc2ccc(N3CCOCC3)nc21 (stereo unspecified)	SNCA expr inhib inconclusive, KDM5B inhibitor 32µM
Cc1cc2cc(-c3c(C)noc3C)nc(Nc3ccccn3)c2o1	KDM5B inhibitor inconclusive
CC(Sc1ccc(Cl)cc1)C(=O)OCc1nc(N)nc(Nc2ccccc2)n1 (stereo unspecified)	none (no result: HEK293 viab, SNCA expr inhib, IP6K1 inhibitor)
COc1cc2c(NC3CCN(C(C)C)CC3)nc(N3CCC(F)(F)CC3)nc2cc1OCCCN1CCCC1	HEK293 viab 24µM (no result: SNCA expr inhib, KDM5B inhibitor)
CNc1ccc(C)cc1C(=O)N1CCN(C)C2(CCN(C)CC2)C1	KDM5B inhibitor 20µM
O=C(Nc1ccc(F)c(F)c1)c1nc2ccccc2nc1N1CCCCC1	none (no result: HEK293 viab, SNCA expr inhib, IP6K1 inhibitor)
COc1cc(-c2onc(C)c2C(=O)NCCCCc2ccccc2)cc(OC)c1OC	KDM5B inhibitor 25µM
Cc1noc(-c2ccn3c(CNC(=O)Cc4ccc(OC(F)(F)F)cc4)nnc3c2)n1	KDM5B inhibitor inconclusive
COCCNC(=O)Cn1nc(C)c2sc(-c3ccccc3)nc2c1=O	KDM5B inhibitor 28µM
CCOCC(=O)N1CCC(O)(c2ccccc2)[C@H](N2CCCC2)C1 (stereo partly specified)	KDM5B inhibitor 10µM
CN1CCCN(C(=O)CCC[C@@H]2[C@H]3CCCN4CCC[C@@H](CN2Cc2cccnc2)[C@@H]34)CC1	KDM5B inhibitor 22.4µM
N#Cc1ccc(CN2CCC3(CC2)CN[S+](=O)([O-])c2ccccc2N3)cc1	none
Cc1ccc2nc3c(n2c1)C(c1ccccc1OCCN(C)C)CC(=O)NC3 (stereo unspecified)	KDM5B inhibitor 32µM
CCC(CC)NC(=O)c1ccc2nccn2c1	none (no result: KDM5B inhibitor)
O=C(CSCc1ccc(F)cc1)N1CCc2c([nH]c3ccccc23)C1c1ccc(Cl)cc1 (stereo unspecified)	SNCA expr inhib 10µM, KDM5B inhibitor inconclusive
CNC(=O)c1cc(-c2ccc([S+](C)(=O)[O-])cc2)cc2c1OCCN2Cc1cccnc1	KDM5B inhibitor 35µM
COc1ccc(-c2cc(C(=O)NCC3CC3)c3c(C4CCNC4)noc3n2)cc1 (stereo unspecified)	KDM5B inhibitor 79µM
Clc1ccc(CNCCN2CCCC2)cc1Cl	none (no result: HEK293 viab, SNCA expr inhib, IP6K1 inhibitor)
CN(C(=O)N1CCCn2nc(C(=O)N3CCOCC3)cc2C1)c1ccccc1	none
CCc1ccc(NC(=O)Cn2cccc2-c2nc(-c3ccc(OC)c(F)c3)no2)cc1	none
Cc1c(-c2ccccc2F)[nH]c2ccc(CNC(=O)C3C=CCN3)cc12 (stereo unspecified)	KDM5B inhibitor 28.2µM
COc1ccc(-c2cc(-c3ccccc3)nc3c(C)noc23)cc1OC	KDM5B inhibitor 25µM
Cc1cc(-c2nc3ccncc3[nH]2)c(C)o1	KDM5B inhibitor 32µM!
CC1=C(C(=O)OC2CCCCCC2)C(c2c(Cl)cccc2Cl)CC(=O)N1 (stereo unspecified)	SNCA expr inhib inconclusive
c1cncc(-c2cc3c(cn2)CN(Cc2ccncc2)CCN3)c1	KDM5B inhibitor inconclusive
CCOc1ccccc1CNC(=O)c1cc2n(n1)CC(c1ccc3c(c1)OCO3)OC2 (stereo unspecified)	SNCA expr inhib inconclusive, KDM5B inhibitor 31.6µM
O=C(Cc1cccc(Cl)c1)NCc1ccnc2[nH]ccc12	none
CC1=C(C)C(c2cn(C)c3ccccc23)N(CCc2ccccc2)C1=O (stereo unspecified)	none (no result: HEK293 viab, SNCA expr inhib, IP6K1 inhibitor)
COc1ccc(-c2ccnc(-c3nnc(C)n3C3CCCCC3)c2)cc1OC	KDM5B inhibitor 35µM
CC1(C)Cc2cccc(Oc3nc4ccccc4o3)c2O1	none (no result: HEK293 viab, SNCA expr inhib, IP6K1 inhibitor)
CC(=O)N1CCCC2(C1)CN(C)c1ccc(C(=O)NCC3CC3)cc12 (stereo unspecified)	KDM5B inhibitor 28.2µM
CNC(=O)c1cc(C2CC2)nc2onc(C3CCCN(C(=O)c4ccccc4OC)C3)c12 (stereo unspecified)	none (no result: HEK293 viab, SNCA expr inhib, KDM5B inhibitor)
O=C(Nc1ccccc1)N1CCc2c(c3ccccc3n2CC2CC2)C1	KDM5B inhibitor 31.6µM
Cc1noc(C)c1CN1CCN(C(=O)c2cc(C3CC3)nn2-c2ccccc2)CC1	none (no result: HEK293 viab, SNCA expr inhib, IP6K1 inhibitor)
NCc1ccc(-c2cc(F)cc(F)c2)cc1	none
CN1CCN(c2cc(=O)c3ccnc(-c4ccnn4C)c3o2)CC1	SNCA expr inhib inconclusive, KDM5B inhibitor 40µM
CNC(=O)c1cc(-c2cnc(OC)nc2)cc2c1OCCN2Cc1cccnc1	none
COc1ccc(-c2noc(-c3nnn4c3COC(c3ccc(F)cc3)C4)n2)cc1OC (stereo unspecified)	KDM5B inhibitor 22.4µM
Cc1noc(C)c1-c1cc2cc(CN(C)C)oc2c(NCc2cccnc2)n1	none
O=C(CN1C(=O)COc2ccc(S(=O)(=O)N3CCCCCC3)cc21)Nc1cccc(Cl)c1	HEK293 viab inconclusive, SNCA expr inhib 10µM
Cc1ccc(S(C)(=O)=O)cc1C(=O)NC1CCCCCC1	none (no result: HEK293 viab, SNCA expr inhib, IP6K1 inhibitor)
CC(C)NC(=O)c1cc(-c2ccc(F)cc2)c2nncn2n1	none (no result: KDM5B inhibitor)
CCc1noc(-c2ccn3c(CNC(=O)Cc4c[nH]c5ccccc45)nnc3c2)n1	KDM5B inhibitor inconclusive
CN(C)C[C@@H]1CN(c2ccccn2)C[C@H]1NC(=O)c1cccs1	KDM5B inhibitor inconclusive
CC(=O)NC1(C)CCN(Cc2ccc(-c3cccc(Cl)c3)cc2)C1 (stereo unspecified)	KDM5B inhibitor inconclusive
Cn1nc(C2CCNC2)c2c(C(=O)NC3CC3)cc(C3CC3)nc21 (stereo unspecified)	KDM5B inhibitor 100µM
CCC(=O)N1CCC(O)(c2ccccc2)[C@H](N2CCCC2)C1 (stereo partly specified)	KDM5B inhibitor inconclusive
Cc1cc(Nc2ncncc2-c2nc(-c3ccccc3)no2)ccc1Cl	none
O=C(Nc1cccc(C(F)(F)F)c1)c1nc2c(o1)CCN(CC1CC1)CC2	KDM5B inhibitor inconclusive

Screening results (PubChem)
